Results from PubChem BioAssay (NCATS).
Inconclusive results are not listed. Calls of active or inactive are those of the source. Calls come from the whole dose curve; as a rule, active = well fitted curve in the direction sought with a large enough effect; inconclusive = small, poorly fitted or top-dose-only effect, or another doubt; inactive = no such curve, though single readings can be large; an effect the other way counts as inactive or inconclusive.

Columns and labels:
[1] = molecular target: Lysine-specific demethylase 5B (Homo sapiens) (UniProt Q9UGL1); assay: Optimization screen for KDM5B Histone Demethylases FDH coupled qHTS against the LOPAC library (AID 1347166); note: 0% is about no effect
Chain of Lysine-specific demethylase 5B (Homo sapiens) (Q9UGL1 whole entry, looked up): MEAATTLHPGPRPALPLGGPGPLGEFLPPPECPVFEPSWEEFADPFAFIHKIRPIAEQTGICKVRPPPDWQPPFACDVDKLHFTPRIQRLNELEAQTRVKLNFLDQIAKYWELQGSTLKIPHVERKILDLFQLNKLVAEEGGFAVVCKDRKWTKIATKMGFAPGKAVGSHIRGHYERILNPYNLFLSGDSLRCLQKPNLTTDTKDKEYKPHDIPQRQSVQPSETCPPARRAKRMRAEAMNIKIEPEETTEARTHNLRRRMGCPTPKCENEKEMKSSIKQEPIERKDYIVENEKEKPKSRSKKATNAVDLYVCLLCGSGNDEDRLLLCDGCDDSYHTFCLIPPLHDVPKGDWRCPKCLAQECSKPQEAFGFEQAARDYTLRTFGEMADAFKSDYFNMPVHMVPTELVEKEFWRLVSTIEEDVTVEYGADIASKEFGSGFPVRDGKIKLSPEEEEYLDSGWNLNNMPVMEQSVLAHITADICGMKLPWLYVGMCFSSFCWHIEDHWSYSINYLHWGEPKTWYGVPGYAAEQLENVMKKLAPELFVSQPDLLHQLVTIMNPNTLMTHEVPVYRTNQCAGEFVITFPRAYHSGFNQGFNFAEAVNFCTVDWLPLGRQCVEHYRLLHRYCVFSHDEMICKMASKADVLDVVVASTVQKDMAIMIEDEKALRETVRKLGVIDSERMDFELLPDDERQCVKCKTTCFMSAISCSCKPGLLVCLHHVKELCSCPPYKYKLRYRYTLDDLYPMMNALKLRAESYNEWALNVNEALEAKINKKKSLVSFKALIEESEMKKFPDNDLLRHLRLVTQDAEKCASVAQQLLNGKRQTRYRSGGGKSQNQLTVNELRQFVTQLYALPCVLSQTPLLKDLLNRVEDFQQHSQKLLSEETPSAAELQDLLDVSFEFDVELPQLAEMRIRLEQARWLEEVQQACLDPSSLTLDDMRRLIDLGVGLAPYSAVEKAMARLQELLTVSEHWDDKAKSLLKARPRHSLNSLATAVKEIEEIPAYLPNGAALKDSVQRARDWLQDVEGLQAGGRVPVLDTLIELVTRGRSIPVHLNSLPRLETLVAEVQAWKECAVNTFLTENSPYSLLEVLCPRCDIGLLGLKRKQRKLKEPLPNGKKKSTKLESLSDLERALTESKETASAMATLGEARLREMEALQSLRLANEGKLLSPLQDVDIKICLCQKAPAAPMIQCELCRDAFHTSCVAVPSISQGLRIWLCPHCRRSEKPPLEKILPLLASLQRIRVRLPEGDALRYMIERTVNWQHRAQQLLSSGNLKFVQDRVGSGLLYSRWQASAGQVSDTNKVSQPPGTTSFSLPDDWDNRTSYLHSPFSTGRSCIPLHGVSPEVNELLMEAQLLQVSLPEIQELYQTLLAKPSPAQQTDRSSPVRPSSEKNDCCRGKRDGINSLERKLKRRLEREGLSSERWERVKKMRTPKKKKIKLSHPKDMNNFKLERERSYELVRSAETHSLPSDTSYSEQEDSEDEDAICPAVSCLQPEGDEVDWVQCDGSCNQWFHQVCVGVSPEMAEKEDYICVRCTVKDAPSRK
Summary of the method: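 KDM5BDeltaAP (200nM final) in 50mM HEPES pH 7.5, 0.01% Tween-20 was preincubated with compound for 10 min at room temperature. A substrate mix of 12.5uM H3K4Me3, 25uM a-ketoglutarate, ascorbate, Fe2+, NAD+ and formaldehyde dehydrogenase was then added. NADH fluorescence (340/450 nm) was read initially and after 30 min.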

[2] = test system: Zika virus NS2B-NS3 protease (linked construct); assay: Primary screen NINDS Rhodamine qHTS for Zika virus inhibitors (AID 1347160); settings: outcome: dose series up to 57.1 µM; note: nearly all actives have a fitted effect of over 55% in size; for activity change, negative = inhibition: % is set by controls: 0 for no effect and ±100 for the full control effect
Summary of the method: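 Enzyme (25 nM, linked NS2B-NS3) was preincubated 15 min with compound in 10 mM Tris-HCl pH 8.0, 0.01% Tween 20. Rhodamine110 substrate (1.5 microM) was then added and fluorescence read at start and after 15 min.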

[3] = OV-KATE Cancer Cell Toxicity qHTS against the NCATS CANVASS Library (AID 1347345); note: % is set by controls: 0 for no effect and ±100 for the full control effect
Summary of the method: (§1)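 ATP content after 72 h treatment, detected by CellTiter-Glo luminescence (15min room-temperature development), reflects cell viability. Wells contained 1000 cells and received compounds at 11 concentrations.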

[4] = HPAF-II Cancer Cell Toxicity qHTS against the NCATS CANVASS Library (AID 1347346); note: % is set by controls: 0 for no effect and ±100 for the full control effect; nearly all actives have a fitted effect of over 55% in size
Summary of the method: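 First, HPAF-II cells are plated (1000 cells/well) and held 4 h at 37 degrees C. Next, compounds are pin-transferred as an 11-point series. After 72 h, CellTiter-Glo is added and luminescence measured.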

[5] = UWB1.289 Cancer Cell Toxicity qHTS against the NCATS CANVASS Library (AID 1347347); note: % is set by controls: 0 for no effect and ±100 for the full control effect; nearly all actives have a fitted effect of over 60% in size
Summary of the method: as §1

[6] = OV-SAHO Cancer Cell Toxicity qHTS against the NCATS CANVASS Library (AID 1347348); note: % is set by controls: 0 for no effect and ±100 for the full control effect; nearly all actives have a fitted effect of over 55% in size
Summary of the method: as §1

[7] = Panc-1005 Cancer Cell Toxicity qHTS against the NCATS CANVASS Library (AID 1347349); note: % is set by controls: 0 for no effect and ±100 for the full control effect; nearly all actives have a fitted effect of over 60% in size
Summary of the method: as §1

[8] = U-118MG Cancer Cell Toxicity qHTS against the NCATS CANVASS Library (AID 1347351); note: % is set by controls: 0 for no effect and ±100 for the full control effect
Summary of the method: as §1

[9] = UWB1.289-WTBRCA1 Cancer Cell Toxicity qHTS against the NCATS CANVASS Library (AID 1347354); settings: UWB1.289-WTBRCA1 viability, CellTiter-Glo luminescence, 72 h; at 76 µM (top of the series)
Summary of the method: (§2)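 First, 1000 cells go into each well and rest for 4 hours. Next, an 11-point dilution range is pinned in. Plates then incubate 72 hours before CellTiter-Glo addition and luminescence reading.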

[10] = HEK-293 Cancer Cell Toxicity qHTS against the NCATS CANVASS Library (AID 1347355); note: % is set by controls: 0 for no effect and ±100 for the full control effect; nearly all actives have a fitted effect of over 65% in size
Summary of the method: as §2

[11] = HPAF-II 24hr Apoptosis Induction qHTS against the NCATS CANVASS Library (AID 1347356); note: 0% is about no effect
Summary of the method: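 Cells seeded at 500 per well, then compounds pin-transferred in an 11-point concentration series. After 24 hours at 37 degrees C, Caspase-Glo 3/7 was added and luminescence measured following 15 min at room temperature.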

[12] = HEK293 18hr Apoptosis Induction qHTS against the NCATS CANVASS Library (AID 1347357); note: 0% is about no effect
Summary of the method: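 Natural products applied to HEK293 for 18 hr; Caspase-Glo 3/7 readout.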

[13] = test system: Zika virus NS2B-NS3 protease (unlinked complex); assay: Primary screen GU Rhodamine qHTS for Zika virus inhibitors: Unlinked NS2B-NS3 protease assay (AID 1347159); note: % is set by controls: 0 for no effect and ±100 for the full control effect; nearly all actives have a fitted effect of over 60% in size
Summary of the method: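 Enzyme 25 nM in Tris-HCl pH 8.0 + 0.01% Tween 20; compounds up to 114 microM, 15 min RT dark; + Rhod110 substrate 1.5 microM; read t0 and 15 min; delta fluorescence → % inhibition → 4-parameter Hill fit.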

[14] = ZIKV-mCherry secondary qHTS for Zika virus inhibitors (AID 1347158); settings: Vero cells, ZIKV-mCherry infection imaging, 48-72 h; note: potency is the fitted concentration of half-maximal effect
Summary of the method: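 Compounds were tested in Vero monkey kidney cells infected with recombinant mCherry-expressing Zika virus at MOI 1 for 48-72 h at 37 °C. Fixed cells were nuclear-stained and imaged, and infection rate was taken as the fraction of mCherry-positive cells.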

[15] = Confirmatory screen NINDS Rhodamine qHTS for Zika virus inhibitors (AID 1347161); settings: purified enzyme assay, Rhodamine110 substrate fluorescence, 15 min; note: potency is the fitted concentration of half-maximal effect; nearly all actives have a fitted effect of over 60% in size
Summary of the method: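 Aprotinin served as in-plate control. Conditions: 25 nM linked NS2B-NS3, pH 8.0 Tris buffer, titrated compounds, 15 min preincubation and 15 min reaction with 1.5 microM Rhod110 substrate at room temperature.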

[16] = test system: Zika virus NS2B-NS3 protease (linked); assay: 384 well plate NINDS AMC confirmatory qHTS for Zika virus inhibitors (AID 1347163);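 note: linked protease at 5 30 or 60 nM final depending on run; fluorescence of AMC released from Ac-VKTGKR-AMC peptide cleaved by the protease; top concentration of the series differs between compounds; 0% = no-inhibitor control and -100% = no-enzyme control; nearly all actives have a fitted effect of over 50% in size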
Summary of the method: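 Fluorescence at 355/460 nm was read after 25 minutes of cleavage of 30 microM Ac-VKTGKR-AMC at room temperature, in the dark. Before substrate addition, compounds (up to 1 mM final) sat ~15 minutes with 5, 30 or 60 nM linked protease. Signals were normalized to no-enzyme and no-inhibitor wells.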

[17] = test system: Zika virus NS2B-NS3 protease (linked construct); assay: 384 well plate NINDS Rhodamine confirmatory qHTS for Zika virus inhibitors (AID 1347164); settings: rhodamine-110 peptide substrate fluorescence; note: potency is the fitted concentration of half-maximal effect; nearly all actives have a fitted effect of over 65% in size
Summary of the method: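 Cleavage of Ac-LKRR-Rhodamine 110 (10 microM final) by linked protease (final 5, 30 or 60 nM) was followed as fluorescence at 485/538 nm after 25 min, room temperature, dark. Compounds preincubated ~15 min.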

[18] = Vero cells viability qHTS for Zika virus inhibitors (AID 1347167); note: potency is the fitted concentration of half-maximal effect
Summary of the method: (§3)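 Luminescent ATP readout (CellTiter Glo) after 30 min at 37 degrees C gives viability; cells in DMEM + 4% FBS were treated 24 to 48 hours with compound, following overnight attachment.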

[19] = HepG2 cells viability qHTS for Zika virus inhibitors (AID 1347168); note: % is set by controls: 0 for no effect and ±100 for the full control effect
Summary of the method: as §3

[20] = Tertiary RLuc qRT-PCR qHTS assay for Zika virus inhibitors (AID 1347169); note: potency is the fitted concentration of half-maximal effect; nearly all actives have a fitted effect of over 55% in size
Summary of the method: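 Inhibition of ZIKV-RLuc replication in Vero cells, read as Renilla luminescence 1-1.5 hrs after live-cell substrate addition, following 48-72 hrs infection at MOI 1-2 in presence of compound.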

CN1C(=O)CCS(=O)(=O)C1c1ccc(Cl)cc1 (stereo unspecified)
inactive: outcome [1]

NCCc1ccc(O)cc1
inactive: outcome [2] | outcome [1] | outcome [3] | outcome [4] | outcome [5] | outcome [6] | outcome [7] | outcome [8] | outcome [9] | outcome [10] | outcome [11] | outcome [12]

CC(C)c1cccc(C(C)C)c1O
inactive: outcome [1]

C=CCN1C[C@H](C)N([C@H](c2ccc(C(=O)N(CC)CC)cc2)c2cccc(OC)c2)C[C@H]1C
inactive: activity change, negative = inhibition [13] -8.84% [at 19.1 µM] | activity change, negative = inhibition [2] 6.42% [at 10.7 µM]

CC(NC(C)(C)C)C(=O)c1cccc(Cl)c1 (stereo unspecified)
inactive: outcome [13] | outcome [2] | outcome [1]

O=C(Nc1ccc(Br)cc1)c1cc(Br)cc(Br)c1O
inactive: Potency [16] | outcome [19]
active: Potency [14] 8.91 µM | Potency [15] 3.12 µM | Potency [17] 44.7 µM | Potency [18] 23.4 µM | Potency [20] 8.29 µM
